The list is not random: actives were taken first. Their share in the collection is about 3.5%.
BoNT-A LC inh2 – BoNT/A light chain protease inhibitors, primary screen, biochemical, flow cytometry, MLPCN library | Botulinum neurotoxin type A light chain protease (Clostridium botulinum A str. ATCC 3502) | multiplex microsphere protease substrate cleavage | inhibition, % at 10 µM | hit rate 0.17% among 360,000 | AID 588499, 2011; also: plate controls were buffer without enzyme for full effect and enzyme alone for no effect
Anthrax LF inh2 – Bacillus anthracis LF protease inhibitors, primary screen, biochemical, multiplex microsphere, MLPCN library; Lethal factor (Bacillus anthracis), P15917; multiplex microsphere protease cleavage assay; inhibition, % at 10 µM; hit rate 0.12% among 360,000; AID 588501, 2011; also: plate controls were buffer without enzyme for full effect and enzyme alone for no effect
Bead autofluor – flagged as autofluorescent in microsphere protease counterscreen; compound autofluorescence counterscreen, microsphere flow cytometry; stronger effect = higher value; fluorescence intensity (concentration not given with the values); hit rate 3.1% among 360,000; AID 624483; in the data active = fluorescence intensity above about 16000; inconclusive = no clear call, values can overlap the other calls
BoNT-F LC inh – BoNT/F light chain protease inhibitors, primary screen, biochemical, flow cytometry, MLPCN library | Botulinum neurotoxin type F light chain protease (Clostridium botulinum) | Multiplex microsphere protease cleavage assay | inhibition, % at 10 µM | hit rate 0.22% among 360,000; in the data active = inhibition above about 35%, passing the limit was not always enough; inconclusive = no clear call, values can overlap the other calls; also: plate controls were buffer without enzyme for full effect and enzyme alone for no effect
BJeLR viability – MLPCN primary cell-based screen for lethality selective to Ras in HRASV12 cells. BJeLR (HRASV12) viability, CellTiter-Glo ATP luminescence, 48 h. inhibition, % (no concentration beside the values). hit rate 0.17% among 300,000; in the data active = inhibition above about 50%; inconclusive = no clear call, values can overlap the other calls
Numbers without * were called inactive. Rule as the data show it, unless noted: active = inhibition above about 30%; inconclusive = no clear call, values can overlap the other calls; inactive = below that.

CCOC(=O)/C(C#N)=C/c1cc2ccccc2nc1N1CCCCC1 was read as BoNT-A LC inh2 30.9*, Anthrax LF inh2 11.9, Bead autofluor 2550, BoNT-F LC inh 9.8 and BJeLR viability -4.2.
Screening CN(C)c1ccc(CNC(=O)CC[C@H]2O[C@@H](n3cnc4c(NC(=O)c5ccccc5)ncnc43)[C@H](O)[C@@H]2O)cc1 returned BoNT-A LC inh2 -0.6, Anthrax LF inh2 -0.9, Bead autofluor 6263 and BoNT-F LC inh -6.4.
For COc1cccc(/C=N/Nc2ncnc(N)c2[N+](=O)[O-])c1OC the results were BoNT-A LC inh2 4.7, Anthrax LF inh2 1.9, Bead autofluor 21088*, BoNT-F LC inh 8.2 and BJeLR viability -9.0.
`CCOC(=O)c1ccc(NC(=S)NCCCN2CCCCC2)cc1` gave BoNT-A LC inh2 inconclusive, Anthrax LF inh2 -0.4, Bead autofluor 22858*, BoNT-F LC inh 0.1 and BJeLR viability 11.7.
For Cc1nn(C)cc1CNC(=O)c1ccc(Br)o1 the results were BoNT-A LC inh2 -0.8, Anthrax LF inh2 0.1, Bead autofluor 20359*, BoNT-F LC inh -1.3 and BJeLR viability 14.0.
For Cc1csc(NC(=O)c2cncc(Br)c2)n1 the results were BoNT-A LC inh2 -0.1, Anthrax LF inh2 -3.5, Bead autofluor 5951, BoNT-F LC inh -0.8 and BJeLR viability -9.1.
`COc1cccc(=O)c2c(C)n(-c3cc(C)cc(C)c3)c(C)c12` gave BoNT-A LC inh2 3.0, Anthrax LF inh2 -2.6, Bead autofluor 20048*, BoNT-F LC inh 0.7 and BJeLR viability -2.5.
For CC(=NCc1cccnc1)c1c(O)n(-c2ccc(C)cc2)c(=O)[nH]c1=O the results were BoNT-A LC inh2 1.8, Anthrax LF inh2 0.3, Bead autofluor 8276, BoNT-F LC inh 11.1 and BJeLR viability 1.2.
For CCC(=NCc1cccnc1)c1c(O)n(C2CCCCC2)c(=O)[nH]c1=O the results were BoNT-A LC inh2 0.1, Anthrax LF inh2 -3.6, Bead autofluor 20661*, BoNT-F LC inh -0.2 and BJeLR viability 1.3.
COc1ccc(S(=O)(=O)N(C)C[C@H]2Oc3c(NC(=O)CCC(F)(F)F)cccc3C(=O)N([C@H](C)CO)C[C@@H]2C)cc1 was read as BoNT-A LC inh2 1.0, Anthrax LF inh2 -9.3, Bead autofluor 3467 and BoNT-F LC inh 6.7.
Screening O=C(CN1CCN(c2ccccn2)CC1)N1c2ccccc2CCc2ccccc21 returned BoNT-A LC inh2 -0.4, Anthrax LF inh2 -2.7, Bead autofluor 20825*, BoNT-F LC inh -0.8 and BJeLR viability -1.2.
O=C(COC(=O)/C=C/c1ccccc1Cl)NC1CCCCCC1 was read as BoNT-A LC inh2 -0.5, Anthrax LF inh2 0.9, Bead autofluor 2537, BoNT-F LC inh 0.5 and BJeLR viability -2.9.
For COc1ccc(CCNC(=O)C2CCN(C(=O)c3ccc(Br)cc3)CC2)cc1 the results were BoNT-A LC inh2 -0.9, Anthrax LF inh2 -11.1, Bead autofluor 3554, BoNT-F LC inh inconclusive and BJeLR viability 3.9.
`O=C(CSc1ncn[nH]1)N1CCCCC1` gave BoNT-A LC inh2 0.8, Anthrax LF inh2 -4.4, Bead autofluor 4675, BoNT-F LC inh 7.6 and BJeLR viability -4.0.
O=C(CCCCCn1c(=S)[nH]c2ccccc2c1=O)N1CCC2(CC1)OCCO2 was read as BoNT-A LC inh2 2.7, Anthrax LF inh2 1.1, Bead autofluor 21724*, BoNT-F LC inh 7.5 and BJeLR viability 0.1.
`O=C(c1ccc(COc2ccccc2[N+](=O)[O-])o1)N1CCCCC1` gave BoNT-A LC inh2 0.5, Anthrax LF inh2 -0.8, Bead autofluor 19870*, BoNT-F LC inh -0.6 and BJeLR viability -19.7.
`O=C(Nc1ccccc1F)c1cc2nc(C(F)F)cc(C(F)F)n2n1` gave BoNT-A LC inh2 -6.4, Anthrax LF inh2 -1.7, Bead autofluor 21540*, BoNT-F LC inh -7.2 and BJeLR viability 5.7.
`O=C(O)c1ccccc1C(=O)N1CCN(c2cccc(Cl)c2)CC1` gave BoNT-A LC inh2 -2.6, Anthrax LF inh2 -4.9, Bead autofluor 3671, BoNT-F LC inh -32.4 and BJeLR viability -4.5.
`Cn1nc(C2CC2)cc1NC(=O)C1(C)CCN1C(=O)CCc1ccccc1` (stereo unspecified) gave BoNT-A LC inh2 -0.1, Anthrax LF inh2 -5.5, Bead autofluor 3750 and BoNT-F LC inh 2.4.
Cc1cc(C)cc(C(O)c2ncc(-c3ccc4ccccc4c3)[nH]2)c1 (stereo unspecified) was read as BoNT-A LC inh2 -0.4, Anthrax LF inh2 -9.8, Bead autofluor 4211 and BoNT-F LC inh -7.4.
